Records with an inconclusive call do not appear. Activity calls are given as the source filed them. Unless noted, the call rests on the fitted dose curve; in most records, active means well fitted inhibition curve with a large enough effect; inconclusive means small, poorly fitted or top-dose-only effect; inactive means flat fitted curve, though single readings scatter.
What was measured:
CP194 = test: qHTS profiling for inhibitors of Plasmodium falciparum proliferation (AID 504749); further: nearly all actives have a fitted effect of over 60% in size; further: potency means the concentration at half of the fitted maximal effect; conditions: P. falciparum in erythrocytes, SYBR Green DNA, 72 h; series mostly up to 28.7 µM
How it was run: (§1)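 Readout was DNA-dye fluorescence from lysed cultures, ex 485/em 535 nm. Parasitized red cells had grown 72 h with compound; data scaled between 0.29 uM artemisinin and DMSO wells and corrected using vehicle-only plates.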

CP203 = test: as above; conditions: P. falciparum in erythrocytes, SYBR Green DNA, 72 h; series mostly up to 28.7 µM
How it was run: as §1

CP217 = test: as above; conditions: P. falciparum in erythrocytes, SYBR Green DNA, 72 h; series mostly up to 28.7 µM
How it was run: as §1

CP247 = test: as above; conditions: P. falciparum in erythrocytes, SYBR Green DNA, 72 h; series mostly up to 28.7 µM
How it was run: as §1

CP256 = test: as above; conditions: P. falciparum in erythrocytes, SYBR Green DNA, 72 h; series mostly up to 28.7 µM
How it was run: as §1

CP262 = test: as above; conditions: P. falciparum in erythrocytes, SYBR Green DNA, 72 h; series mostly up to 28.7 µM
How it was run: as §1

CP265 = test: as above; conditions: P. falciparum in erythrocytes, SYBR Green DNA, 72 h; series mostly up to 28.7 µM
How it was run: as §1

CP266 = test: as above; conditions: P. falciparum in erythrocytes, SYBR Green DNA, 72 h; series mostly up to 28.7 µM
How it was run: as §1

CP297 = test: as above; conditions: P. falciparum in erythrocytes, SYBR Green DNA, 72 h; series mostly up to 28.7 µM
How it was run: as §1

CP335 = test: as above; conditions: P. falciparum in erythrocytes, SYBR Green DNA, 72 h; series mostly up to 28.7 µM
How it was run: as §1

DFO2036 = test: as above; conditions: P. falciparum in erythrocytes, SYBR Green DNA, 72 h; series mostly up to 28.7 µM
How it was run: as §1

DIV30 = test: as above; conditions: P. falciparum in erythrocytes, SYBR Green DNA, 72 h; series mostly up to 28.7 µM
How it was run: as §1

HB3 = test: as above; conditions: P. falciparum in erythrocytes, SYBR Green DNA, 72 h; series mostly up to 28.7 µM
How it was run: as §1

ICS = test: as above; conditions: P. falciparum in erythrocytes, SYBR Green DNA, 72 h; series mostly up to 28.7 µM
How it was run: as §1

N140 = test: as above; conditions: P. falciparum in erythrocytes, SYBR Green DNA, 72 h; series mostly up to 28.7 µM
How it was run: as §1

PAD = test: as above; conditions: P. falciparum in erythrocytes, SYBR Green DNA, 72 h; series mostly up to 28.7 µM
How it was run: as §1

PC26 = test: as above; conditions: P. falciparum in erythrocytes, SYBR Green DNA, 72 h; series mostly up to 28.7 µM
How it was run: as §1

[1] = target: Peroxisome proliferator-activated receptor delta (Homo sapiens) (UniProt Q03181); test: qHTS assay for small molecule agonists of peroxisome proliferator-activated receptor delta signaling (AID 588534; calls by dose curve)
Chain of Peroxisome proliferator-activated receptor delta (Homo sapiens) (Q03181 whole entry, looked up): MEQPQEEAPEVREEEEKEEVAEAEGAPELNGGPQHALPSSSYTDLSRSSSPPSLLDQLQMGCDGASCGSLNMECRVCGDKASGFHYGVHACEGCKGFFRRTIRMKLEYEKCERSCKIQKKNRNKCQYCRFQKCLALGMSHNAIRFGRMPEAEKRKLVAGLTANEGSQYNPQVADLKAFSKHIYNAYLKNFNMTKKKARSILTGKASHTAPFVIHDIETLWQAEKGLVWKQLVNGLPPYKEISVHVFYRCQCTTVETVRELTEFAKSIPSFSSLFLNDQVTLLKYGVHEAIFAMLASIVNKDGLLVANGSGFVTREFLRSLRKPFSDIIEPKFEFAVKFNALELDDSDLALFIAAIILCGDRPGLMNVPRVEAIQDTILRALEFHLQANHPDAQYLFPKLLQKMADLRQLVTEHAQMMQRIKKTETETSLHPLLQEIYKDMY
How it was run: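 Reporter cells were plated and held 5 hrs at 37 C before compounds were added. After 18 hrs at 37 C, CCF4 dye was loaded for 2 hrs at RT and fluorescence measured.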

[2] = qHTS assay for small molecule antagonists of retinoid X receptor alpha signaling (AID 588546); conditions: HEK293T RXRa-UAS-bla, beta-lactamase ratio, antagonist mode; measured here: W530 green channel, cytotoxicity proxy;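 further: cells stimulated with 9-cis-retinoic acid as agonist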
How it was run: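 Beta-lactamase reporter inhibition, read as CCF4 fluorescence ratio (ex 405, em 460/530 nm) after 2 h at RT. HEK293T UAS-bla cells, 2500/well, were stimulated with 9-cis-RA at 500 or 100 nM final alongside test compound for 18 h at 37 C.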

COC(=O)C1C(OC(=O)c2ccccc2)CC2CCC1N2C (configuration not stated)
inactive: Potency (CP194) | Potency (CP203) | Potency (CP217) | Potency (CP247) | Potency (CP256) | Potency (CP262) | Potency (CP265) | Potency (CP266) | Potency (CP297) | Potency (CP335) | Potency (DFO2036) | Potency (DIV30) | Potency (HB3) | Potency (ICS) | Potency (N140) | Potency (PAD) | Potency (PC26)

C#CCN1CC(=O)N(COC(=O)[C@@H]2[C@@H](C=C(C)C)C2(C)C)C1=O
-1.89%: max response [2]
inactive: outcome [1] | Potency (CP194) | Potency (CP203) | Potency (CP217) | Potency (CP247) | Potency (CP256) | Potency (CP262) | Potency (CP265) | Potency (CP335) | Potency (DFO2036) | Potency (DIV30) | Potency (HB3) | Potency (ICS) | Potency (N140) | Potency (PAD) | Potency (PC26)

CC(Cc1ccccc1)N(C)C (configuration not stated)
inactive: Potency (CP194) | Potency (CP203) | Potency (CP217) | Potency (CP247) | Potency (CP256) | Potency (CP265) | Potency (CP266) | Potency (CP297) | Potency (CP335) | Potency (DFO2036) | Potency (DIV30) | Potency (HB3) | Potency (ICS) | Potency (N140) | Potency (PAD) | Potency (PC26)

COC(C(=O)C(O)C(C)O)C1Cc2cc3cc(OC4CC(OC5CC(O)C(OC)C(C)O5)C(OC(C)=O)C(C)O4)c(C)c(O)c3c(O)c2C(=O)C1OC1CC(OC2CC(OC3CC(C)(O)C(OC(C)=O)C(C)O3)C(O)C(C)O2)C(O)C(C)O1 (configuration not stated)
active: Potency (CP194) 6750 nM | Potency (CP203) 4780 nM | Potency (CP217) 1780 nM | Potency (CP247) 1780 nM | Potency (CP256) 2510 nM | Potency (CP262) 3380 nM | Potency (CP265) 2240 nM | Potency (CP297) 4260 nM | Potency (CP335) 338 nM | Potency (DFO2036) 1000 nM | Potency (HB3) 355 nM | Potency (ICS) 112 nM | Potency (N140) 1000 nM | Potency (PAD) 891 nM

C[C@]12CC[C@H]3[C@@H](CC[C@@]45O[C@@H]4C(=O)C(C#N)C[C@]35C)[C@@H]1CC[C@@H]2O (some centres not stated)
inactive: Potency (CP203) | Potency (CP247) | Potency (CP262) | Potency (CP266) | Potency (CP297) | Potency (CP335) | Potency (DIV30) | Potency (HB3) | Potency (PAD) | Potency (PC26)

C[C@@H](N)[C@@H](O)c1ccc(O)c(O)c1
inactive: Potency (CP194) | Potency (CP203) | Potency (CP217) | Potency (CP247) | Potency (CP256) | Potency (CP262) | Potency (CP265) | Potency (CP266) | Potency (CP297) | Potency (CP335) | Potency (DFO2036) | Potency (DIV30) | Potency (HB3) | Potency (ICS) | Potency (N140) | Potency (PAD) | Potency (PC26)

CC12CCC3C4CCC(=O)C(O)=C4CCC3C1CCC2OC(=O)CCC1CCCC1 (configuration not stated)
inactive: Potency (CP194) | Potency (CP203) | Potency (CP217) | Potency (CP247) | Potency (CP256) | Potency (CP262) | Potency (CP265) | Potency (CP266) | Potency (CP297) | Potency (CP335) | Potency (DFO2036) | Potency (DIV30) | Potency (HB3) | Potency (N140) | Potency (PAD) | Potency (PC26)

From PubChem BioAssay (NCATS)
